Laboratory results: PubChem BioAssay (NCATS)
Inconclusive results are not listed. Activity calls are given as the source filed them. Calls follow the shape of the dose curve; as a rule, active = well fitted curve in the direction sought with a large enough effect; inconclusive = small, poorly fitted or top-dose-only effect, or another doubt; inactive = no such curve, though single readings can be large; an effect the other way counts as inactive or inconclusive.

Assays:
[1] = Quantitative High-Throughput drug screen in 47 multiple myeloma cell lines against the NCATS MIPE library collection: FR4_PLB cell viability assay (AID 1918924; also: nearly all actives have a fitted effect of over 35% in size)
In short: (§1)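 Viability readout: CellTiter-Glo luminescence following 5 min room-temperature incubation with reagent. Prior exposure: 48 h, 37C, humidified 5% CO2, 500 cells per well.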

[2] = Quantitative High-Throughput drug screen in 47 multiple myeloma cell lines against the NCATS MIPE library collection: Delta47_JCRB cell viability assay (AID 1918925; also: nearly all actives have a fitted effect of over 45% in size)
In short: (§2)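 Myeloma cell lines, 500 cells per well, exposed to MIPE 4.0 library compounds for 48 h at 37C, 5% CO2. Viability from ATP by CellTiter-Glo luminescence; normalised to DMSO (100%) and media-only (0%) wells.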

[3] = Quantitative High-Throughput drug screen in 47 multiple myeloma cell lines against the NCATS MIPE library collection: EJM_DSMZ cell viability assay (AID 1918926; also: nearly all actives have a fitted effect of over 30% in size)
In short: as §2

[4] = Quantitative High-Throughput drug screen in 47 multiple myeloma cell lines against the NCATS MIPE library collection: ARP1_JJKsccF8 cell viability assay (AID 1918928; also: nearly all actives have a fitted effect of over 40% in size)
In short: (§3)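 ATP readout (CellTiter-Glo), 48 h drug incubation, 37 °C/5% CO2, 500 cells per well; normalisation to DMSO (100%) and media-only (0%) controls.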

[5] = Quantitative High-Throughput drug screen in 47 multiple myeloma cell lines against the NCATS MIPE library collection: ARD_JJKsccE7 cell viability assay (AID 1918929)
In short: as §2

[6] = Quantitative High-Throughput drug screen in 47 multiple myeloma cell lines against the NCATS MIPE library collection: Karpas620_DSMZ cell viability assay (AID 1918959); also: nearly all actives have a fitted effect of over 30% in size
In short: as §1

[7] = Quantitative High-Throughput drug screen in 47 multiple myeloma cell lines against the NCATS MIPE library collection: KMM1_JCRB cell viability assay (AID 1918960); also: nearly all actives have a fitted effect of over 30% in size;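 as to viability (% of DMSO): 100% = DMSO-treated cells and 0% = medium-only wells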
In short: as §3

[8] = Quantitative High-Throughput drug screen in 47 multiple myeloma cell lines against the NCATS MIPE library collection: KHM11_PLB cell viability assay (AID 1918962); also: nearly all actives have a fitted effect of over 35% in size
In short: as §1

[9] = Quantitative High-Throughput drug screen in 47 multiple myeloma cell lines against the NCATS MIPE library collection: JIM3_ECACC cell viability assay (AID 1918963; also: nearly all actives have a fitted effect of over 35% in size)
In short: as §1

[10] = Quantitative High-Throughput drug screen in 47 multiple myeloma cell lines against the NCATS MIPE library collection: JIM1_ECACC cell viability assay (AID 1918964)
In short: as §2

[11] = Quantitative High-Throughput drug screen in 47 multiple myeloma cell lines against the NCATS MIPE library collection: INA6_PLB cell viability assay (AID 1918965; also: nearly all actives have a fitted effect of over 55% in size)
In short: (§4)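 Approved and investigational drugs from MIPE 4.0 were added by pin tool to 500 cells per well. After 48 hours at 37C, ATP-based CellTiter-Glo luminescence indicated remaining viability.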

[12] = Quantitative High-Throughput drug screen in 47 multiple myeloma cell lines against the NCATS MIPE library collection: JJN3_DSMZ cell viability assay (AID 1918966; also: nearly all actives have a fitted effect of over 50% in size)
In short: as §2

[13] = Quantitative High-Throughput drug screen in 47 multiple myeloma cell lines against the NCATS MIPE library collection: H1112_PLB cell viability assay (AID 1918967; also: nearly all actives have a fitted effect of over 30% in size)
In short: as §2

[14] = Quantitative High-Throughput drug screen in 47 multiple myeloma cell lines against the NCATS MIPE library collection: Karpas25_ECACC cell viability assay (AID 1918968; also: nearly all actives have a fitted effect of over 35% in size)
In short: as §2

[15] = Quantitative High-Throughput drug screen in 47 multiple myeloma cell lines against the NCATS MIPE library collection: KMS27_JCRB cell viability assay (AID 1918970); also: nearly all actives have a fitted effect of over 30% in size
In short: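 ATP-based viability (CellTiter-Glo luminescence) is measured in cells treated 48 h with approved and investigational drugs at 37 °C. Controls are DMSO-only wells for full viability and media-only wells for none.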

[16] = Quantitative High-Throughput drug screen in 47 multiple myeloma cell lines against the NCATS MIPE library collection: KMS12BM_JCRB cell viability assay (AID 1918971); also: nearly all actives have a fitted effect of over 35% in size
In short: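 We plated 500 myeloma cells per well, pinned in MIPE 4.0 compounds, and incubated for 48 hours at 37C. ATP was then quantified with CellTiter-Glo, with DMSO and media-only wells defining 100% and 0%.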

[17] = Quantitative High-Throughput drug screen in 47 multiple myeloma cell lines against the NCATS MIPE library collection: KMS12PE_JCRB cell viability assay (AID 1918972); also: nearly all actives have a fitted effect of over 30% in size; as to viability: series mostly up to about 46 µM
In short: as §4

[18] = Quantitative High-Throughput drug screen in 47 multiple myeloma cell lines against the NCATS MIPE library collection: KMS20_JCRB cell viability assay (AID 1918973); also: nearly all actives have a fitted effect of over 45% in size
In short: as §2
Potency is read from the fitted curve at half-maximal effect.

Cc1[nH]nc2ccc(-c3cncc(OC[C@@H](N)Cc4ccccc4)c3)cc12
active: Potency [1] 4180 nM | Potency [2] 526 nM | Potency [3] 1870 nM | Potency [4] 4690 nM | Potency [5] 2090 nM | Potency [6] 2090 nM | Potency [7] 1320 nM | Potency [8] 235 nM | Potency [9] 2090 nM | Potency [10] 1870 nM | Potency [11] 935 nM | Potency [12] 1180 nM | Potency [13] 1870 nM | Potency [14] 2960 nM | Potency [15] 2090 nM | Potency [16] 4180 nM | Potency [17] 833 nM | Potency [18] 1180 nM

O=C(CCCCCCC(=O)Nc1ccc([C@H]2O[C@@H](CSc3nc(-c4ccccc4)c(-c4ccccc4)o3)C[C@@H](c3ccc(CO)cc3)O2)cc1)NO
active: Potency [1] 11800 nM | Potency [2] 11800 nM | Potency [3] 13200 nM | Potency [4] 10500 nM | Potency [8] 14800 nM | Potency [9] 23500 nM | Potency [12] 13200 nM | Potency [13] 13200 nM | Potency [14] 9350 nM | Potency [16] 11800 nM | Potency [18] 6620 nM
inactive: Potency [5] | Potency [6] | Potency [7] | Potency [10] | Potency [15] | Potency [17]

CC1=C(CO)C(=O)O[C@@H]([C@@H](C)[C@H]2CC[C@H]3[C@@H]4C[C@H]5O[C@]56[C@@H](O)C=CC(=O)[C@]6(C)[C@@H]4CC[C@]23C)C1
inactive: Potency [5] | Potency [6] | Potency [7] | Potency [10] | Potency [17]
active: Potency [1] 372 nM | Potency [2] 148 nM | Potency [3] 235 nM | Potency [4] 166 nM | Potency [8] 209 nM | Potency [9] 209 nM | Potency [12] 662 nM | Potency [13] 418 nM | Potency [14] 132 nM | Potency [16] 372 nM | Potency [18] 148 nM

COc1ccc(CC2c3cc(OC)c(OC)cc3CC[N+]2(C)CCC(=O)OCCCCCOC(=O)CC[N+]2(C)CCc3cc(OC)c(OC)cc3C2Cc2ccc(OC)c(OC)c2)cc1OC (centres undefined)
inactive: viability (% of DMSO control) [1] 122% [at 5.15 µM] | viability, % of control [3] 94.3% [at 5.15 µM] | viability [5] 97.8% [at 5.15 µM] | viability (% of DMSO) [6] 107% [at 5.15 µM] | viability (% of DMSO) [7] 84% [at 5.15 µM] | viability, % of DMSO control [8] 95.7% [at 5.15 µM] | viability, percent of control [9] 105% [at 5.15 µM] | viability (% of DMSO) [10] 83.6% [at 5.15 µM] | viability [13] 104% [at 5.15 µM] | viability (% of control) [14] 100% [at 5.15 µM] | viability (% of DMSO) [15] 108% [at 5.15 µM] | viability, % of DMSO [16] 113% [at 5.15 µM]
active: Potency [2] 3280 nM
